Among the test systems are SR leukemia; RPMI-8226 leukemia; OVCAR-8 ovarian; OVCAR-5 ovarian; OVCAR-4 ovarian; SK-OV-3 ovarian; IGROV1 ovarian; OVCAR-3 ovarian; HS 578T breast; NCI/ADR-RES ovarian; T-47D breast; BT-549 breast; MDA-MB-435 melanoma; SW-620 colon; MCF7 breast; HCT-116 colon; HCC-2998 colon; KM12 colon; MDA-MB-468 breast.
Common to all, as to assay: NCI-60 one-dose screen, 48 h (100 = growth as untreated, 0 = no growth, -100 = all killed)
What all share (settings): 10 µM unless noted

This is part of a sample that, as a whole, favours compounds with a hit. Of some 83,000 tested, about 20% had one in any assay.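 Negative percent growth values reflect cell death: -40 means 40% of the cells present at the start died, and -100 means all died.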 A number with no mark means an inactive call. Active and inactive are the calls of the source. Rule for the calls: active = growth percent below 10; inactive = the rest.

Consider `CC(C)CSc1nc(NCCc2c[nH]c3ccccc23)c(C#N)c(-c2ccccc2)n1`, for which the growth is -10.2% (active) in the experiment with SR leukemia; 35.8% with RPMI-8226 leukemia; 76.9% with OVCAR-8 ovarian; 85.6% in the experiment with OVCAR-5 ovarian; 77.2% with OVCAR-4 ovarian; 86.7% in the experiment with SK-OV-3 ovarian. Moreover, the growth was 104% in the experiment on IGROV1 ovarian; 93.5% in the experiment with OVCAR-3 ovarian; 48.2% in the experiment on HS 578T breast; 53.5% with NCI/ADR-RES ovarian; 30.9% in the experiment on T-47D breast; 92.6% in the experiment on BT-549 breast. Moreover, the growth with MDA-MB-435 melanoma was 71.7%; in the experiment with SW-620 colon, 36.1%; with MCF7 breast it was 20.1%; in the experiment on HCT-116 colon it was 11.6%; in the experiment with HCC-2998 colon, 43.5%; in the experiment on KM12 colon, 35.3%. Also, the growth in the experiment on MDA-MB-468 breast was 20.8%.
As for `CC1(C)CC[C@]2(C(=O)Nc3ccc(F)cc3)CC[C@]3(C)C(=CCC4[C@@]5(C)C[C@@H](O)[C@H](O)[C@@](C)(CO)C5CC[C@]43C)C2C1` (some centres not stated), the growth was 1.68% (active) in the experiment on SR leukemia; 0.573% (active) in the experiment with RPMI-8226 leukemia; 48.1% with OVCAR-8 ovarian; 32.6% in the experiment with OVCAR-5 ovarian; 49.4% in the experiment with OVCAR-4 ovarian; 24.8% with SK-OV-3 ovarian. The growth in the experiment on IGROV1 ovarian was 63.5%; in the experiment on OVCAR-3 ovarian, 58%; with HS 578T breast, 45.5%; with NCI/ADR-RES ovarian, 43%; in the experiment with T-47D breast, 15.5%; in the experiment on BT-549 breast, 33.2%. Also, the growth was 39.9% in the experiment with MDA-MB-435 melanoma; 59.4% in the experiment with SW-620 colon; 7.64% (active) with MCF7 breast; 17.2% in the experiment with HCT-116 colon; 36% in the experiment on HCC-2998 colon; 30.1% in the experiment on KM12 colon. Moreover, in the experiment with MDA-MB-468 breast, the growth was 7.26% (active).
With `CC(C)c1sc(NC(=O)c2cc(NC(=O)c3cc(NC(=O)c4nccn4C)cn3C)cn2C)nc1C(=O)NCCCN(C)C`, the growth was 17.5% with SR leukemia; 104% with RPMI-8226 leukemia; 81.2% in the experiment on OVCAR-8 ovarian; 105% with OVCAR-5 ovarian; 75.3% in the experiment with OVCAR-4 ovarian; 60% with SK-OV-3 ovarian. Moreover, the growth with IGROV1 ovarian is 82.5%; with OVCAR-3 ovarian it was 70.9%; in the experiment on HS 578T breast, 90.3%; in the experiment with NCI/ADR-RES ovarian, 111%; in the experiment with T-47D breast, 75.8%; with BT-549 breast, 57.7%. Also, the growth in the experiment with MDA-MB-435 melanoma was 70.9%; with SW-620 colon, 66.6%; in the experiment on MCF7 breast it was 69.7%; with HCT-116 colon, 44.2%; in the experiment with HCC-2998 colon, 84.3%; in the experiment with KM12 colon, 111%. Further, the growth in the experiment on MDA-MB-468 breast is 65.3%.
For `CC1(c2cc3cc(Br)ccc3oc2=O)NC(=O)c2c(/C=C/C(=O)OC3CC4CCC3(C)C4(C)C)cccc2N1` (configuration not stated), the growth in the experiment on SR leukemia was 66.8%; with RPMI-8226 leukemia, 35.8%; in the experiment on OVCAR-8 ovarian, 89%; with OVCAR-5 ovarian it was 92.6%; in the experiment on OVCAR-4 ovarian it was 75.4%; in the experiment on SK-OV-3 ovarian, 86.4%. In addition, the growth with IGROV1 ovarian was 92.6%; with OVCAR-3 ovarian, 83.1%; with HS 578T breast it was 95.8%; in the experiment with NCI/ADR-RES ovarian, 74%; with T-47D breast it was 46.2%; in the experiment on BT-549 breast, 83.9%. In addition, the growth in the experiment on MDA-MB-435 melanoma is 99.2%; in the experiment on SW-620 colon, 89.1%; in the experiment with MCF7 breast, 50.6%; in the experiment with HCT-116 colon, 53.8%; with HCC-2998 colon, 95.9%; in the experiment with KM12 colon it was 72.8%. In addition, the growth in the experiment on MDA-MB-468 breast was 13.4%.
As for `C#C[C@]1(O)CC[C@H]2[C@@H]3CC=C4c5sc(-c6ccc([N+](=O)[O-])cc6)nc5CC[C@]4(C)[C@H]3CC[C@@]21C`, the growth with SR leukemia is 1.72% (active); with RPMI-8226 leukemia, -10.7% (active); with OVCAR-8 ovarian, 11.3%; in the experiment on OVCAR-5 ovarian, 12.5%; in the experiment with OVCAR-4 ovarian, 46.5%; in the experiment on SK-OV-3 ovarian it was 53%. For the same compound, the growth was 26.4% in the experiment on IGROV1 ovarian; -25.2% (active) in the experiment with OVCAR-3 ovarian; 29.6% in the experiment on HS 578T breast; 25.7% with NCI/ADR-RES ovarian; 24.9% with T-47D breast; 36.8% in the experiment on BT-549 breast. The growth in the experiment on MDA-MB-435 melanoma was 26.7%; in the experiment with SW-620 colon it was -12.5% (active); in the experiment with MCF7 breast it was 0.614% (active); in the experiment on HCT-116 colon, 0.46% (active); with HCC-2998 colon it was -49.2% (active); in the experiment on KM12 colon, -27.1% (active). Besides, the growth in the experiment with MDA-MB-468 breast was -17.8% (active).
Take `S=C(NCCc1ccccc1)Nc1ccc(OCc2nc3ccccc3[nH]2)cc1`: the growth with SR leukemia is 95.7%; in the experiment with RPMI-8226 leukemia it was 101%; in the experiment on OVCAR-8 ovarian, 102%; in the experiment with OVCAR-5 ovarian, 105%; in the experiment on OVCAR-4 ovarian, 108%; in the experiment with SK-OV-3 ovarian it was 99.4%. Further, the growth in the experiment with IGROV1 ovarian was 113%; with OVCAR-3 ovarian, 112%; in the experiment with HS 578T breast it was 109%; in the experiment with NCI/ADR-RES ovarian it was 110%; in the experiment on T-47D breast it was 103%; in the experiment on BT-549 breast, 109%. Further, the growth with MDA-MB-435 melanoma is 105%; with SW-620 colon, 107%; in the experiment on MCF7 breast, 95.3%; with HCT-116 colon, 103%; in the experiment on HCC-2998 colon, 114%; with KM12 colon, 103%. Besides, the growth with MDA-MB-468 breast was 99.5%.
`S=C(Nc1ccc(OCc2nc3ccccc3[nH]2)cc1)NC1CCCCC1`: the growth was 105% in the experiment on SR leukemia; 101% in the experiment with RPMI-8226 leukemia; 95.1% with OVCAR-8 ovarian; 117% with OVCAR-5 ovarian; 102% in the experiment with OVCAR-4 ovarian; 108% in the experiment on SK-OV-3 ovarian. Also, the growth is 107% in the experiment on IGROV1 ovarian; 123% in the experiment on OVCAR-3 ovarian; 102% in the experiment on HS 578T breast; 106% in the experiment on NCI/ADR-RES ovarian; 88.5% in the experiment on T-47D breast; 109% in the experiment with BT-549 breast. In addition, the growth is 105% in the experiment with MDA-MB-435 melanoma; 120% in the experiment on SW-620 colon; 75.3% in the experiment on MCF7 breast; 102% with HCT-116 colon; 111% with HCC-2998 colon; 82.1% in the experiment on KM12 colon. The growth with MDA-MB-468 breast was 107%.
As to `CC(=O)Nc1ccc(-n2cnc3cc(-c4ccc(O)cc4)ccc32)cc1C(F)(F)F`, the growth with SR leukemia is 16.3%; in the experiment on RPMI-8226 leukemia, 16.6%; in the experiment with OVCAR-8 ovarian, 16.1%; with OVCAR-5 ovarian it was 37.9%; with OVCAR-4 ovarian it was 40.8%; in the experiment on SK-OV-3 ovarian, 56.3%. The growth in the experiment with IGROV1 ovarian was 35.1%; with OVCAR-3 ovarian, 24.7%; in the experiment with HS 578T breast, 0.862% (active); with NCI/ADR-RES ovarian, 16.3%; with T-47D breast it was 20.5%; in the experiment on BT-549 breast, 32.5%. The growth is 3.5% (active) with MDA-MB-435 melanoma; 22.3% with SW-620 colon; 18.4% in the experiment on MCF7 breast; 31% with HCT-116 colon; 33.9% in the experiment with HCC-2998 colon; 3.46% (active) with KM12 colon. In addition, the growth with MDA-MB-468 breast was 8.18% (active).

Source of the values: PubChem BioAssay (NCI).
